This note sets out measurements from PubChem BioAssay (NCI).

The panel holds about 83,000 compounds, 20% with a hit somewhere; the sample as a whole holds those more often.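 Assay: single dose, 48 h. Readout: percent growth (0 = no net growth; negative = cell death). Active: <10.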 A number with no mark means an inactive call. Calls of active or inactive are those of the source.

Holding throughout (experiment): NCI-60 one-dose screen, 48 h (100 = growth as untreated, 0 = no growth, -100 = all killed)
Common to all, as to settings: 10 µM unless noted

Assay [1] concerns DU-145 prostate.
The test system of assay [2] is K-562 leukemia.
Assay [3] deals with MALME-3M melanoma.
The subject of assay [4] is MDA-MB-231 breast.
Assay [5] deals with RXF 393 renal.
The subject of assay [6] is SF-268 CNS.
Assay [7] relates to SF-295 CNS.
The subject of assay [8] is SF-539 CNS.
The subject of assay [9] is M14 melanoma.

On to `COc1cc(/C=C/C(=O)c2ccccc2O)ccc1OCCCOc1cc2c(cc1OC)C(=O)N1CCC[C@H]1C=N2`, for which the growth in assay [1] is 2.53% (active); in [2] it was 76.3%; in assay [3], -73.1% (active); in [4], -20.6% (active); in assay [5] it was -44.6% (active); in assay [6], 0.95% (active). Moreover, the growth in assay [7] is -11% (active); in [8], -1.54% (active); in assay [9], -7.64% (active).
For the compound `CCN(Cc1ccc(CN(CC)C(=O)C(Cl)(Cl)Cl)cc1)C(=O)C(Cl)(Cl)Cl`, the growth was 97.7% in assay [1]; 27% in assay [2]; 68.4% in assay [3]; 98.2% in [4]; 101% in [5]; 80.5% in [6]. Besides, the values for the growth in assay [7], in assay [8] and in [9] were 76.4%, 101% and 89.9%, respectively.
For `CCOc1ccc(/C=C/C=N/NC(N)=S)cc1`, the growth in assay [1] was 92.9%; in assay [2], 56%; in assay [3], 82%; in assay [4], 66.6%; in assay [5] it was -0.439% (active); in assay [6], 92.1%. Besides, the growth in assay [7] was 96.7%; in [8] it was 74.3%; in assay [9] it was 95.7%.
With `CC(Br)C(OC(=O)c1ccccc1Cl)c1cc2c(cc1Br)OCO2` (stereo not given), the growth in assay [1] was 92.7%; in [2], 94.6%; in assay [3], 92.9%; in assay [4], 94.3%; in assay [5] it was 77.8%; in assay [6], 86.1%. Further, the growth in assay [7] was 101%; in [8] it was 100%; in [9], 86.6%.
As for `O=C(Nc1cccc(Cl)c1)c1cc([N+](=O)[O-])ccc1O`, the growth was 73.2% in [1]; 27.7% in assay [2]; 22% in assay [3]; 38% in [4]; 46.2% in [5]; 65% in assay [6]. For the same compound, the growth in assay [7] is 58.8%; in assay [8], 32.2%; in assay [9], 54.9%.
With `C=C1C(=O)O[C@H]2[C@H]1CC/C(Cn1cc(-c3ccsc3)nn1)=C\CC[C@@]1(C)O[C@@H]21`, the growth in [1] is -83.5% (active); in [2] it was -16.2% (active); in assay [3], -66.4% (active); in assay [4] it was -58% (active); in assay [5], -56.7% (active); in assay [6], -25.8% (active). In addition, the growth in assay [7] is 53.9%; in assay [8] it was -72.1% (active); in assay [9] it was -56.7% (active).
For the compound `CCOP(=O)(CCN1CCN(CCCCCOc2cc3c(cc2OC)C(=O)N2CCC[C@H]2C=N3)CC1)OCC`, the growth in [1] was 91.5%; in assay [2] it was 35.7%; in assay [3] it was 119%; in assay [4] it was 74.3%; in assay [5], 46%; in assay [6], 57%. The growth was 97.3% in [7], 53.5% in [8] and 91.8% in assay [9].
With `C[N+](C)(C)c1ccc(CC2c3ccccc3-c3ccccc32)cc1`, the growth in assay [1] was 101%; in [2], 70.6%; in assay [3], 74.9%; in assay [4], 74.7%; in assay [5], 103%; in [6], 42.4%. For the same compound, the growth was 79.1% in [7], 25.5% in [8] and 75.4% in assay [9].
`CCCCCCCCCCC/C=C\C[C@H](O)C/C=C1/C(=O)C=C[C@@H]1C/C=C\CCCC(=O)OC`: the growth in assay [1] is 13.3%; in [2], 2.5% (active); in assay [3] it was -2.61% (active); in assay [4], -18.2% (active); in [5] it was -72.8% (active); in [6], 7.18% (active). The growth is -16% (active) in assay [7], -46.2% (active) in assay [8] and -31.9% (active) in [9].
As for `COC(=O)CC/C(C)=N\Nc1ccc([N+](=O)[O-])cc1`, the growth in assay [1] was 85.5%; in assay [2] it was 4.87% (active); in assay [3], 104%; in assay [4], 79.6%; in assay [5], 101%; in [6], 72.4%. Also, the results for the growth in assay [7], in assay [8] and in assay [9] were 72.4%, 65.8% and 20.4%, respectively.
In the case of `NC(=O)NNC(=O)c1ccccc1`, the growth in assay [1] is 115%; in [2], 103%; in [3] it was 110%; in [4], 113%; in [5], 113%; in assay [6] it was 107%. Also, the growth in assay [7] is 106%; in assay [8], 107%; in assay [9], 107%.
`O=C(/C=C/CN1CCCCC1)Nc1cc2c(Nc3ccc(F)c(Cl)c3F)ncnc2cc1OCCOC(F)F`: the growth in assay [1] was 17.6%; in assay [2], 7.24% (active); in [3] it was 25.8%; in [4] it was -4.23% (active); in assay [5] it was -17.1% (active); in assay [6], 16.1%. For the same compound, the growth in assay [7] is 28.1%; in assay [8], 16.8%; in assay [9], 34.2%.
As to `CC/C=C\C/C=C\C[C@H]1C/C=C2/C(=O)C=C[C@H]2C/C=C\CCC(=O)O1`, the growth in [1] is 12.7%; in [2], 1.48% (active); in [3], 12.4%; in assay [4], 3.22% (active); in assay [5], -48% (active); in assay [6], 12.7%. Besides, the growth was 6.87% (active) in [7], 13% in assay [8] and -3.62% (active) in assay [9].
On to `O=C(/C=C/CN1CCOCC1)Nc1cc2c(Nc3ccc(F)c(Cl)c3F)ncnc2cc1OCCOC(F)F`, for which the growth in assay [1] was 39.7%; in assay [2] it was 52%; in assay [3], 81.6%; in assay [4], 33.8%; in assay [5], 36.4%; in assay [6], 48.3%. Further, the figures for the growth in assay [7], in assay [8] and in assay [9] were 71.7%, 63.5% and 62.3%, respectively.
Turning to `COc1ccc2c(c1)C(C)Cc1c(N(C)C)ncnc1N2C` (stereo not given), the growth in assay [1] was 53.5%; in assay [2], 15.1%; in assay [3], 56.4%; in assay [4], 54.3%; in assay [5] it was 49%; in assay [6], 46.1%. In addition, the growth in [7] is 9.16% (active); in [8] it was 6.17% (active); in assay [9], 25.5%.
